In PubChem BioAssay (Tox21):
Results filed as inconclusive are left out. Activity calls are given as the source filed them. Unless noted, calls come from the whole dose curve; as a rule, active = well fitted curve in the direction sought with a large enough effect in the repeat runs; inconclusive = weak or mixed curves; inactive = no such curve, though single readings can be large; an effect the other way counts as inactive or inconclusive.

How the values were obtained:
[1] = qHTS assay to test for compound auto fluorescence at 535 nm (green) in HEK293 cells (AID 720680)
[2] = qHTS assay to test for compound auto fluorescence at 460 nm (blue) in HEK293 cell free culture (AID 720681)
Procedure, shortened: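 Test compounds were pinned into cell-free culture medium (DMEM with 10% FBS) and fluorescence was read directly at Ex/Em 405/460 nm. Signals were expressed as fluorescence equivalents of triamterene, with DMSO vehicle as control.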

[3] = qHTS assay to test for compound auto fluorescence at 535 nm (green) in HEK293 cell free culture (AID 720682)
Procedure, shortened: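 Fluorescein serves as the green reference fluorophore; each compound's intrinsic emission at 535 nm (excitation 485 nm) is reported as an equivalent amount of that dye, measured in serum-containing DMEM without cells.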

[4] = qHTS assay to test for compound auto fluorescence at 590 nm (red) in HEK293 cell free culture (AID 720683)
Procedure, shortened: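 Tox21 10K library compounds were pinned into cell-free DMEM with 10% FBS and fluorescence was read at excitation 540 nm. Activity is expressed as Rose Bengal sodium equivalency.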

[5] = qHTS assay to test for compound auto fluorescence at 590 nm (red) in HepG2 cell free culture (AID 720684)
Procedure, shortened: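 Readout: intrinsic compound fluorescence at 590 nm emission after 540 nm excitation, scaled to Rose Bengal sodium. Matrix was cell-free MEM with 10% FBS; DMSO vehicle wells served as control.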

[6] = qHTS assay to test for compound auto fluorescence at 460 nm (blue) in HepG2 cell free culture (AID 720685)
Procedure, shortened: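 Cell-free plates of MEM plus 10% FBS received 23 nL compound or DMSO vehicle; blue-channel (405/460 nm) intensity scored against triamterene as reference fluorophore.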

[7] = qHTS assay to test for compound auto fluorescence at 460 nm (blue) in HepG2 cells (AID 720687)
Procedure, shortened: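 Cells (2,000/well in MEM with 10% FBS) attached overnight at 37 C, then were exposed to compound or DMSO for 1 hr at 37 C, 5% CO2. Fluorescence read at Ex/Em 405/460 nm, expressed as triamterene-equivalent signal.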

[8] = target: Glucocorticoid receptor (Homo sapiens) (UniProt P04150); assay: qHTS assay to identify small molecule agonists of the glucocorticoid receptor (GR) signaling pathway (AID 720691; active = well fitted activation curve with a large enough effect in the signal ratio in the repeat runs, not every such curve was filed as active; the % refers to the signal ratio)
Procedure, shortened: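 Measures GR pathway activation through a GRE-beta-lactamase reporter stably integrated in HeLa cells, with 18 h compound treatment at 37 C and fluorescence detection using a FRET substrate.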

[9] = target: Glucocorticoid receptor (Homo sapiens) (UniProt P04150); assay: qHTS assay to identify small molecule antagonists of the glucocorticoid receptor (GR) signaling pathway (AID 720692; active = well fitted inhibition curve with a large enough effect in the signal ratio in the repeat runs, not every such curve was filed as active; the % refers to the signal ratio)
Procedure, shortened: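 Tox21 10K library screened in concentration-response for blockade of dexamethasone (5 nM final)-induced GRE-bla reporter activity in HeLa cells; 18 h treatment, fluorescence read.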

[10] = qHTS assay to identify small molecule antagonists of the glucocorticoid receptor (GR) signaling pathway - cell viability counter screen (AID 720693); note: nearly all actives have a fitted effect of over 55% in size
[11] = qHTS assay for identifying genotoxic compounds that show differential cytotoxicity against isogenic chicken DT40 cell lines with known DNA damage response pathways - wild type cell line (AID 743012); note: nearly all actives have a fitted effect of over 60% in size; note: potency is the fitted concentration of half-maximal effect
Procedure, shortened: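 Endpoint: CellTiter-Glo luminescence, 30 min RT. Cells: wild type DT40, 300/well. Exposure: compounds in DMSO, 40 h, 37 C/5% CO2, after ~0.5 h pre-incubation.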

[12] = qHTS assay for identifying genotoxic compounds that show differential cytotoxicity against isogenic chicken DT40 cell lines with known DNA damage response pathways - Rev3 mutant cell line (AID 743014); note: nearly all actives have a fitted effect of over 55% in size; note: potency is the fitted concentration of half-maximal effect
[13] = qHTS assay for identifying genotoxic compounds that show differential cytotoxicity against isogenic chicken DT40 cell lines with known DNA damage response pathways - Rad54/Ku70 mutant cell line (AID 743015); note: nearly all actives have a fitted effect of over 60% in size; note: potency is the fitted concentration of half-maximal effect
[14] = qHTS assay to identify small molecule antagonists of the androgen receptor (AR) signaling pathway - cell viability counter screen (AID 743033; note: nearly all actives have a fitted effect of over 45% in size)
[15] = target: Androgen receptor (Homo sapiens) (UniProt P10275); assay: qHTS assay to identify small molecule antagonists of the androgen receptor (AR) signaling pathway (AID 743035; active = well fitted inhibition curve with a large enough effect in the signal ratio in the repeat runs, not every such curve was filed as active; the % refers to the signal ratio)
Procedure, shortened: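 R1881 agonist challenge of a HEK293 UAS-beta-lactamase AR reporter line in the presence of compound (16 h, 37C); signal taken as FRET fluorescence after 2 h with LiveBLAzer B/G substrate at room temperature.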

[16] = target: Androgen receptor (Homo sapiens) (UniProt P10275); assay: qHTS assay to identify small molecule agonists of the androgen receptor (AR) signaling pathway (AID 743036; active = well fitted activation curve with a large enough effect in the signal ratio in the repeat runs, with a control signal flat, not every such curve was filed as active; the % refers to the signal ratio)
Procedure, shortened: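 Fluorescence from a beta-lactamase FRET substrate served as read-out in AR-UAS-bla GripTite HEK293 cells. Cells were treated with DMSO-dissolved compounds for 16 h at 37C, then with LiveBLAzer B/G substrate for 2 h at room temperature.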

[17] = target: Androgen receptor (Homo sapiens) (UniProt P10275); assay: qHTS assay to identify small molecule agonists of the androgen receptor (AR) signaling pathway using the MDA cell line (AID 743040; note: nearly all actives have a fitted effect of over 20% in size)
Procedure, shortened: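 Agonist activity is measured as luciferase luminescence in human MDA-kb2 cells whose MMTV reporter responds to both AR and GR. Compounds in DMSO incubate 16 h at 37C, 0% CO2, and ONE-Glo is read after 30 min.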

[18] = qHTS assay to identify small molecule antagonists of the androgen receptor (AR) signaling pathway using the MDA cell line - cell viability counter screen (AID 743041; note: nearly all actives have a fitted effect of over 45% in size)
Procedure, shortened: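 qHTS viability read-out; MDA-kb2 AR-luc; R1881-stimulated; 16 h exposure at 37C, 0% CO2; CellTiter-Fluor, 30 min; fluorescence intensity.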

[19] = target: Androgen receptor (Homo sapiens) (UniProt P10275); assay: qHTS assay to identify small molecule antagonists of the androgen receptor (AR) signaling pathway using the MDA cell line (AID 743042; note: nearly all actives have a fitted effect of over 55% in size)
Procedure, shortened: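 MDA-kb2 cells (human breast carcinoma, stably carrying an MMTV-luciferase reporter responsive to AR and GR) were plated at 3,000 cells/well and preincubated 5 hr at 37C, then given compound plus R1881 agonist for 16 h. ONE-Glo luminescence was read.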

[20] = qHTS assay to test for compound auto fluorescence at 535 nm (green) in HepG2 cell free culture (AID 720686)
% is set by controls: 0 for no effect and ±100 for the full control effect.

Androgen receptor (Homo sapiens), sequence (P10275 whole entry, looked up): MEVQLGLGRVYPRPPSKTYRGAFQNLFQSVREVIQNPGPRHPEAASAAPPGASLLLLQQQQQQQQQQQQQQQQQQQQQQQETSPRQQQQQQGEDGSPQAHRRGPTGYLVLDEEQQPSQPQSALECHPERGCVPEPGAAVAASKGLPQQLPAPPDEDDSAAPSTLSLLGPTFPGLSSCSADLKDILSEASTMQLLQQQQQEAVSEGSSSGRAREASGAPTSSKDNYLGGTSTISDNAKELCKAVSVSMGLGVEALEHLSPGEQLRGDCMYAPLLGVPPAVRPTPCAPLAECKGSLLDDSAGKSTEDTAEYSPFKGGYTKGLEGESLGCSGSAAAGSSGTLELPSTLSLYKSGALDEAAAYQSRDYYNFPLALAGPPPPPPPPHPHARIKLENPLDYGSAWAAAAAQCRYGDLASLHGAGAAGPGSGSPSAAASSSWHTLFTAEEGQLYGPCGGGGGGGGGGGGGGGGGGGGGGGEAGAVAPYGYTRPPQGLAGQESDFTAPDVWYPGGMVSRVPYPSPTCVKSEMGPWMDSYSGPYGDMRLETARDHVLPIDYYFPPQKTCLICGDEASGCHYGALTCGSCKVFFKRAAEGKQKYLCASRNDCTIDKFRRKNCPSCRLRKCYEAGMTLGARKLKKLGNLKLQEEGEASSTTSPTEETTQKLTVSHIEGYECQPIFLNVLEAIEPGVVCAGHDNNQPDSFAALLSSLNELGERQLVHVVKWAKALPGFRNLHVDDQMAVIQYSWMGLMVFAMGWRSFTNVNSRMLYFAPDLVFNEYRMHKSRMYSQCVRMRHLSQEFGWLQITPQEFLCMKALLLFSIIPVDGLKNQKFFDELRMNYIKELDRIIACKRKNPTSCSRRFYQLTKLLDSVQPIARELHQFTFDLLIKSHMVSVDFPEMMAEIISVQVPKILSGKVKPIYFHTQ
Glucocorticoid receptor (Homo sapiens), sequence (P04150 whole entry, looked up): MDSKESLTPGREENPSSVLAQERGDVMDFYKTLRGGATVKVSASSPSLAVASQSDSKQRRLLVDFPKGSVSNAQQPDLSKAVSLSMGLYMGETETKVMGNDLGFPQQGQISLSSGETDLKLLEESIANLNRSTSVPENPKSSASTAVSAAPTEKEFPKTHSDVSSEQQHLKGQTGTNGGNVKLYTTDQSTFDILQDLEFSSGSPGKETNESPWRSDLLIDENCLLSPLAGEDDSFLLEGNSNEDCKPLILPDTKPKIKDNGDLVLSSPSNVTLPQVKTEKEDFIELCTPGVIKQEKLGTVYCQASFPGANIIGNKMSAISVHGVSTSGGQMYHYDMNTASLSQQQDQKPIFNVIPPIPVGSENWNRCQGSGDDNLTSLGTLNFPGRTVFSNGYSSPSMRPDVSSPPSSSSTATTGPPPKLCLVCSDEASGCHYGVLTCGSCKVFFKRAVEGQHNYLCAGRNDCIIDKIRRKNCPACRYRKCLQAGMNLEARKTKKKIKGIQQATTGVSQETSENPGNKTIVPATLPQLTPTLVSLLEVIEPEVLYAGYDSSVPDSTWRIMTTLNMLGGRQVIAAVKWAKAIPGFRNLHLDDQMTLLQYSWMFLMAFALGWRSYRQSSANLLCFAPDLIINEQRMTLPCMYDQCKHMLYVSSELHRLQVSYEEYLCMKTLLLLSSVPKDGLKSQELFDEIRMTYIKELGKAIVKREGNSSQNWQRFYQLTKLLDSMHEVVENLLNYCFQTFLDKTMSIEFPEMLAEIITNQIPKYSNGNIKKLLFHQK

C=Cc1ccc(C=C)cc1
inactive: outcome [1] | Potency [2] | outcome [3] | outcome [4] | outcome [5] | outcome [6] | outcome [7] | Potency [8] | Potency [9] | Potency [10] | Potency [11] | Potency [12] | Potency [13] | Potency [14]

Cc1c(N=C=O)cccc1N=C=O
inactive: outcome [1] | Potency [2] | outcome [3] | outcome [4] | outcome [5] | outcome [6] | outcome [7] | Potency [8] | Potency [9] | Potency [10] | Potency [12] | Potency [13] | Potency [14] | Potency [15] | outcome [16] | outcome [17] | Potency [18] | Potency [19]

COc1ccc(C(=O)Nc2ccccc2)cc1[N+](=O)[O-]
inactive: outcome [1] | Potency [2] | outcome [3] | outcome [4] | outcome [5] | outcome [6] | outcome [20] | Potency [8] | Potency [9] | Potency [10] | Potency [14] | Potency [18]

c1ccc(CCNc2nc(-c3ccccc3)cs2)cc1
inactive: outcome [1] | Potency [2] | outcome [3] | outcome [4] | outcome [5] | outcome [6] | outcome [7] | Potency [10] | Potency [18]
active: Potency [11] 29.8 µM | Potency [12] 29.8 µM | Potency [13] 33.5 µM

O=Cc1ccc(Cl)c([N+](=O)[O-])c1
inactive: outcome [1] | Potency [2] | outcome [3] | outcome [4] | outcome [5] | outcome [6] | outcome [7] | Potency [14] | Potency [18]
active: Potency [11] 4.33 µM | Potency [13] 3.06 µM

CCCCCC1CCC(=O)O1 (stereo not given)
inactive: outcome [1] | Potency [2] | outcome [3] | outcome [4] | outcome [5] | outcome [6] | outcome [20] | Potency [8] | Potency [9] | Potency [11] | Potency [13] | Potency [14] | Potency [18]

NC(=O)c1cc[n+](CC2=C(C(=O)[O-])N3C(=O)[C@@H](NC(=O)Cc4cccs4)[C@H]3SC2)cc1
inactive: fluorescence, % of fluorescein [1] 0.0094% [at 18.6 µM] | fluorescence, % of fluorescent control [2] 0.628% [at 18.6 µM] | activity change [3] 0.0615% [at 18.6 µM] | fluorescence, % of fluorescent control [4] 0.0033% [at 18.6 µM] | fluorescence, % of Rose Bengal [5] 0.512% [at 18.6 µM] | fluorescence, % of fluorescent control [6] 0.491% [at 18.6 µM] | fluorescence, % of fluorescent control [7] 0.406% [at 18.6 µM] | Potency [10] | Potency [11] | Potency [12] | Potency [13]

OCCc1ccncc1
inactive: outcome [1] | Potency [2] | outcome [3] | outcome [4] | outcome [5] | outcome [6] | outcome [7] | Potency [8] | Potency [9] | Potency [11] | Potency [12] | Potency [13] | Potency [14] | Potency [18]

CC/C=C/CCO
inactive: outcome [1] | Potency [2] | outcome [3] | outcome [4] | outcome [5] | outcome [6] | outcome [7] | Potency [8] | Potency [10] | Potency [11] | Potency [13] | Potency [14] | Potency [18]

O=C(c1ccc(Cl)cc1)c1ccc(Cl)cc1
inactive: outcome [1] | Potency [2] | outcome [3] | outcome [4] | outcome [5] | outcome [6] | outcome [7] | Potency [10] | Potency [12] | Potency [13] | Potency [14] | Potency [15] | outcome [16] | outcome [17] | Potency [18] | Potency [19]

CC(C)CC(C)(C)C
inactive: outcome [1] | Potency [2] | outcome [3] | outcome [4] | outcome [5] | outcome [6] | Potency [8] | Potency [10] | Potency [11] | Potency [12] | Potency [13] | Potency [18]

COC(=O)c1cc(Cl)ccc1[N+](=O)[O-]
inactive: outcome [1] | Potency [2] | outcome [3] | outcome [4] | outcome [5] | outcome [6] | Potency [8] | Potency [9] | Potency [10] | Potency [11] | Potency [13] | Potency [14]

OCCCO
inactive: outcome [1] | Potency [2] | outcome [3] | outcome [4] | outcome [5] | outcome [20] | outcome [7] | Potency [8] | Potency [9] | Potency [10] | Potency [11] | Potency [12] | Potency [13] | Potency [14] | outcome [16] | outcome [17] | Potency [19]

O=S(=O)(O)c1cc(Cl)c(Cl)cc1Cl
inactive: outcome [1] | Potency [2] | outcome [3] | outcome [4] | outcome [5] | outcome [20] | outcome [7] | Potency [10] | Potency [11] | Potency [13] | Potency [14] | outcome [16] | outcome [17] | Potency [18] | Potency [19]

CCn1nc(Cc2ccccc2)cc1C1CCN(C[C@H]2C[C@H](N(C)[C@@H](C(=O)O)C(C)C)C[C@@H]2c2cccc(F)c2)CC1
active: Potency [11] 61.1 µM | Potency [12] 61.1 µM | Potency [13] 24.3 µM
inactive: Potency [2] | outcome [3] | outcome [4] | outcome [5] | outcome [6] | outcome [20] | outcome [7] | Potency [8] | Potency [9] | Potency [10] | Potency [14] | Potency [18]

O=C1OC(=O)C2CC=CCC12 (stereo not given)
inactive: Potency [2] | outcome [3] | outcome [4] | outcome [5] | outcome [6] | outcome [20] | outcome [7] | Potency [8] | Potency [9] | Potency [10] | Potency [11] | Potency [12] | Potency [13] | Potency [14] | Potency [18]
